Experimental data published in ChEMBL document CHEMBL4513216, “Probing the Open Global Health Chemical Diversity Library for Multistage-Active Starting Points for Next-Generation Antimalarials” (ACS Infect Dis, 2020).
Screen size: about 69,000 compounds; about 8,600 (12%) showed an effect of 50% or more. Shown is part of a subset that was picked to be rich in strong results.

The molecules below were run on Plasmodium berghei (assay: Screen against P. berghei liver stage (PbLuc), transformed with Luciferase, at 10uM). Settings: tested at 10 uM.
Type: functional, HepG2
In the case of `CC(=O)N1CCCC(c2ccc(Cc3ccccc3)cn2)C1` (stereo not given), the INHIBITION is reported as 37.6%.
Molecule `Cc1nnc(CN(C)C2CCN(Cc3nc4ccccc4n3C)C2)o1` (stereo not given) has an INHIBITION of -25.8%.
`Cc1csc(NC(=O)NCCCN2CCC(C(N)=O)CC2)n1` showed an INHIBITION of -21.1%.
Molecule `CNc1nc(CNC(=O)Nc2cccc(Cl)c2Cl)cs1` has an INHIBITION of -15.467%.
`COCCN1CCN(Cc2cnc(C(C)C)nc2)CC1` showed an INHIBITION of 53.2%.
`CC(C)n1cc(CN2CCCN(C(=O)CN3CCCC3=O)CC2)cn1` was tested, and the INHIBITION was 33.7%.
For `Nc1cc2c(nn1)CCN(C(=O)c1cccnc1Oc1ccccc1)C2`, the INHIBITION was -18.7%.
For `Cc1nc(C2CCCN(C(=O)CCCn3cccn3)C2)no1` (stereo not given), the INHIBITION was 53.5%.
In the case of `CSCc1cccc(S(=O)(=O)NCc2cnn(C)c2C)c1`, the INHIBITION is reported as 78.3%.
`CN(Cc1cc2n(n1)CCNC2)Cc1noc(C2CCC2)n1` gave an INHIBITION of 51%.
Molecule `CCOC(=O)c1n[nH]cc1-c1cncn1CCCn1nc(C)cc1C` has an INHIBITION of 15.9%.
For `c1cc(NCc2ccncc2)nc(C2CCCN2)c1` (stereo not given), the INHIBITION was 14%.
In the case of `Cc1cc(N2CCN(C3CCSCC3)CC2)n2nc(C)c(C)c2n1`, the INHIBITION is reported as 51.4%.
For `CCN1CC(CN(C)Cc2nc(-c3ccc(C)o3)oc2C)CC1=O` (stereo not given), the INHIBITION was 34.2%.
`CN1CC2(CCN(C(=O)c3ccc(-n4cccn4)cc3Cl)C2)OC1=O` (stereo not given) was tested, and the INHIBITION was 32.5%.
`CC(C)c1noc(CS(=O)(=O)CC(=O)NCCOc2ccccc2)n1` was tested, and the INHIBITION was 61.5%.
Work on `Cc1cc(-c2cnc(N3CCC(C(N)=O)CC3)nc2C(C)C)on1` yielded an INHIBITION of 77.1%.
Molecule `COc1ccc2ccccc2c1CNCC1CCS(=O)(=O)C1` (stereo not given) has an INHIBITION of 46.4%.
Work on `CC(C)(C)C(=O)NCCC(=O)N1CCC(Nc2cccnn2)CC1` yielded an INHIBITION of 41.5%.
In the case of `Cc1ccc(CNC(=O)c2cc(CN3CCC(O)CC3)on2)s1`, the INHIBITION is reported as 13.7%.
Molecule `CN(CC1(O)CCN(c2ccnc3ccncc23)CC1)C(=O)CCN` has an INHIBITION of -5.78%.
For `Cc1nonc1C1CCCN1Cc1ccc(C(=O)Nc2nccs2)cc1` (stereo not given), the INHIBITION was 56.6%.
Work on `Cc1nc(O)ccc1C(=O)NCc1ncoc1C` yielded an INHIBITION of -17.3%.
`CCc1n[nH]c(C2CN(C(=O)CCc3cccs3)CCO2)n1` (stereo not given) showed an INHIBITION of 51.3%.
Work on `CC(C)CCNC(=O)c1sccc1N(C)S(=O)(=O)c1ccccc1` yielded an INHIBITION of 0%.
Work on `Cc1nc(-c2ccccc2)ccc1C(=O)N1CCn2c(C)nnc2C1` yielded an INHIBITION of -0.758%.
In the case of `CCn1nc2c(cc1=O)CN(CCOc1ccccc1C#N)CC2`, the INHIBITION is reported as 2.4%.
`CC(NCc1cnc(C2CCC2)s1)c1cccc(-n2ccnc2)c1` (stereo not given) showed an INHIBITION of 29.7%.
`COc1cc(OC)cc(C2(O)CCN(Cc3nc(C)c(C)o3)CC2)c1` was tested, and the INHIBITION was 22.2%.
Work on `CN1CCNCC(Cc2cnc3ccccc3c2)C1` (stereo not given) yielded an INHIBITION of 52.7%.
Work on `CN(C)C(=O)CN1CCC2(CCCN(c3ncc(F)cn3)C2)C1=O` (stereo not given) yielded an INHIBITION of 11.3%.
Work on `CCCN1CCCn2c(nc(CNC(=O)c3cnoc3C)cc2=O)C1` yielded an INHIBITION of 9.63%.
`NC(=O)C(NCc1cccs1)c1ccccc1` (stereo not given) was tested, and the INHIBITION was 60.1%.
Work on `CN1CCCC(C(=O)N2CCC(Oc3ccccn3)CC2)C1` (stereo not given) yielded an INHIBITION of 25.3%.
`CCc1ccc2nc(NCCOCCO)cc(C)c2c1` showed an INHIBITION of -46.7%.
Work on `Cc1nc2ccc(C(=O)N3CCn4c(C)nnc4C3)cc2nc1C` yielded an INHIBITION of 1.56%.
With `Cc1c[nH]nc1C1CCN(C(=O)Cn2cccn2)C1` (stereo not given) the INHIBITION was -9.32%.
Molecule `Cc1cccc(CN2C[C@@H]3COC[C@]3(CNC(=O)c3cccn3C)C2)n1` has an INHIBITION of -17.1%.
`FC(F)(F)c1cccc(-c2c[nH]c(C3CCCN3)n2)c1` (stereo not given) showed an INHIBITION of -14.8%.
`CN(Cc1cnccn1)C(=O)[C@@]12CNC[C@@H]1CN(Cc1ccccc1)C2` showed an INHIBITION of -22.3%.
`CCC(C)(C)c1cc(-c2c(C)nn(CCO)c2C)c(C#N)c(N)n1` showed an INHIBITION of -24.6%.
For `CNC(=O)[C@@H]1CN(C(=O)C2CCC2)C[C@H]1c1ccnc(N2CCCC2)n1`, the INHIBITION was -33.3%.
Work on `Cc1nc(N)ncc1C(=O)N1CCCC(CCc2ccc(F)cc2)C1` (stereo not given) yielded an INHIBITION of 90.3%.
`O=C(C1CCCO1)N1CCCC2(CCN(c3cccnc3)CC2)C1` (stereo not given) showed an INHIBITION of 29.5%.
`COCc1cnc2n1CCN(C1CCC1)C2C` (stereo not given) gave an INHIBITION of 42.6%.
Molecule `Cc1ccc(C2CN(C(=O)c3c(C)cc(C)[nH]c3=O)CCO2)c(C)c1` (stereo not given) has an INHIBITION of 55%.
For `Cc1nc(C)n(CC2CCCN(CCCc3ccccc3)C2)n1` (stereo not given), the INHIBITION was 44.3%.
Work on `c1cc2c(cc1Cn1cc(C3CCCNC3)nn1)CCCO2` (stereo not given) yielded an INHIBITION of 16.7%.
`CNC(=O)C1CN(c2ncccn2)CCN1Cc1ccccc1` (stereo not given) showed an INHIBITION of 19.3%.
Molecule `CN1CCCN(c2nccc(-c3c[nH]nc3-c3ccncc3)n2)CC1` has an INHIBITION of 42.6%.
Work on `Cc1ccc(N2CCCC(NCc3cccs3)C2)nn1` (stereo not given) yielded an INHIBITION of -19.4%.
`c1c(CN2CCOCC2)nc2n1CCN(C1CCOCC1)C2` was tested, and the INHIBITION was 27.5%.
`COc1ccc(CNCCC(=O)N2CCc3sccc3C2)cc1O` gave an INHIBITION of 76.2%.
`CC(CN1CCOCC1)NC(=O)c1cc(Cl)c2c(c1)OCCO2` (stereo not given) showed an INHIBITION of -23.7%.
In the case of `CCN(CC)CCNC(=O)c1cc(C(C)C)nc(N2CCCC2)n1`, the INHIBITION is reported as 15.8%.
`Cc1ccc(S(=O)(=O)N2CSCC2C(=O)NCC(F)(F)F)cc1C` (stereo not given) showed an INHIBITION of -27.9%.
With `CC(Cc1ccco1)NC(=O)Nc1cnn(CC(N)=O)c1` (stereo not given) the INHIBITION was 0.0932%.
For `CCC1(CC)CC(=O)N(CC(O)c2cccc(Br)c2)C1=O` (stereo not given), the INHIBITION was -8%.
`CCN(CC)c1ccc2ccc(C(=O)N3CCCCO3)cn12` was tested, and the INHIBITION was 68.9%.
Work on `O=C(c1cccnc1)N1CCCC1C1CCN(Cc2ccccc2)CC1` (stereo not given) yielded an INHIBITION of 73.6%.
In the case of `CSc1nccc(N2CCCC(c3nccn3C(C)C)C2)n1` (stereo not given), the INHIBITION is reported as 27.6%.
In the case of `COc1cccc(C(=O)NS(=O)(=O)c2cccc(C#N)c2)c1`, the INHIBITION is reported as 38.8%.
In the case of `CCc1ccc(NC(=O)N2C[C@@H]3C[C@H](C(=O)NC(C)C)[C@H](C2)O3)cc1`, the INHIBITION is reported as -31.1%.
With `O=C(C1CCOCC1)N1C[C@H]2CC(OCc3ccccc3)C[C@H]2C1` (stereo not given in full) the INHIBITION was -25.3%.
Molecule `CC(C)c1nc(S(=O)(=O)N(C)c2cc(F)ccc2F)c[nH]1` has an INHIBITION of 23.3%.
With `CCOCC(=O)N1C[C@@H]2COC[C@]2(c2nc(C)no2)C1` the INHIBITION was 63.8%.
In the case of `Fc1cnc(N2CCO[C@H]3[C@H](OCC4CCOCC4)CC[C@@H]32)nc1`, the INHIBITION is reported as 38.5%.
For `Cc1csc(C(Cc2cccs2)NCc2cc3c(cc2C)OCO3)n1` (stereo not given), the INHIBITION was 45.45%.
`CCC(NC(=O)COC)c1ccccc1OCC(=O)N1CCCC1` (stereo not given) was tested, and the INHIBITION was -4.65%.
Work on `CCc1nc(CC(=O)N2CCCCC2Cn2cccn2)cs1` (stereo not given) yielded an INHIBITION of 62.6%.
With `CCOCCC(=O)N1CCc2cccc(S(=O)(=O)N3CCOCC3)c2C1` the INHIBITION was 53.9%.
Molecule `Cc1cnn(CC(C)NCC(=O)NCCOc2ccccc2)c1` (stereo not given) has an INHIBITION of -0.96%.
`CC(C)(C)n1ncc2c1CCCC2NCc1cccc2c1OCCO2` (stereo not given) was tested, and the INHIBITION was 35.9%.
`c1coc(CN2CCn3c(COCC4CC4)nnc3C2)c1` gave an INHIBITION of 18.5%.
`CC(C)(C)n1cc(NC(=O)C2CN(Cc3ccccc3)CCO2)cn1` (stereo not given) was tested, and the INHIBITION was -43.3%.
In the case of `Cc1cc2c(cc1CNC(Cc1cccs1)c1nccs1)OCO2` (stereo not given), the INHIBITION is reported as 28.375%.
`Oc1ccc(CCC2CCCCN2Cc2noc(C3CC3)n2)cc1` (stereo not given) gave an INHIBITION of 26.5%.
`COc1ccc2c(c1)OCC(Cc1ccc(N(C)C)nc1)C2` (stereo not given) gave an INHIBITION of 14.9%.
`CC[C@@H](CO)Nc1nccc(-c2cnc3sc(C)cn3c2=O)n1` was tested, and the INHIBITION was 11.5%.
In the case of `Cn1c(=O)[nH]c(=O)n2c(CC(=O)Nc3ccc(Cl)c(Cl)c3)cnc12`, the INHIBITION is reported as 20.1%.
Work on `CCc1cnc(N2C[C@@H]3C[C@H](C(=O)NC)[C@H](C2)O3)nc1` yielded an INHIBITION of -45.8%.
With `c1ccc2oc(CCCN3CCCCC3Cn3cncn3)nc2c1` (stereo not given) the INHIBITION was -41.1%.
`CC(C)NC(=O)c1nnn(-c2ccccc2)c1C1CC1` showed an INHIBITION of -65.5%.
Work on `CN(C)[C@@H]1CN(C(=O)c2cc3cccc(F)c3[nH]2)C[C@H]1O` yielded an INHIBITION of -0.275%.
With `CNC(=O)CCc1cc(C2CCCCN2C(C)C)nc(C)n1` (stereo not given) the INHIBITION was 15.1%.
Molecule `O=C(C1CCCCC1)N1CCC(c2n[nH]c3nccnc23)CC1` has an INHIBITION of 44.1%.
In the case of `Cc1ccc(C)c(NC(=O)c2n[nH]c(-n3cnnc3)n2)c1`, the INHIBITION is reported as 36.3%.
`Cc1ccc(CC2COCCN(Cc3ccccc3)C2)nc1` (stereo not given) was tested, and the INHIBITION was 35%.
In the case of `Cc1ccc(N2CCN(C)c3ncccc3C2)nn1`, the INHIBITION is reported as 48.2%.
In the case of `C=C(C)COc1cccc(C(=O)N2CCC3(CCOCC3)CC2)c1`, the INHIBITION is reported as 52.6%.
`CN(CC1(C)COC1)C(=O)c1cc(-c2ccn(C)n2)nc2ccccc12` was tested, and the INHIBITION was 18.2545%.
`Cc1ncsc1C(=O)N1CCCC(CO)(CC2CC2)C1` (stereo not given) showed an INHIBITION of 29.4%.
In the case of `CCC[C@@H]1CN(C(=O)c2cnc3ccccc3c2)C[C@H]1NS(C)(=O)=O`, the INHIBITION is reported as 51.1%.
With `Cc1cc(CN2CCN(CC(O)c3ccc4c(c3)OCO4)CC2)no1` (stereo not given) the INHIBITION was -1.14%.
For `CCN(C)Cc1cccc(CNC(=O)CSCc2ccncc2)c1`, the INHIBITION was 35.4%.
`CCOC1CCN(C(=O)NCc2ccc(C(=O)N(C)C(C)C)cc2)CC1` showed an INHIBITION of 27.6%.
`CC(=O)N1C[C@@H]2CN(S(=O)(=O)C3CC3)CCO[C@@H]2C1` was tested, and the INHIBITION was 6.79%.
For `O=C(NCCn1ccnc1)c1ccn(-c2ccccc2)n1`, the INHIBITION was 1.78%.
`Cc1ccc(F)c(S(=O)(=O)Nc2cn(C)cc(Br)c2=O)c1` showed an INHIBITION of 8.53%.
Work on `CCNc1ncc(C(=O)NCCc2ccc(C)c(C)c2)cn1` yielded an INHIBITION of -4.21%.
`O=C(Cc1cccc(F)c1)NCCCNC(=O)c1cccc(O)c1` gave an INHIBITION of -29.7%.
`Cc1nc(C)n(CC2CCCN2Cc2nc3ccccc3o2)n1` (stereo not given) gave an INHIBITION of 33.8%.
`CCOc1cncc(NCCc2nnc3ccccn23)n1` showed an INHIBITION of 43.4%.
`Cc1ccccc1C(=O)N1CCCn2nnc(Cn3cccn3)c2C1` gave an INHIBITION of -16.9%.
Molecule `O=C1CC2(CCCNC2)C(=O)N1Cc1cccc(F)c1` (stereo not given) has an INHIBITION of 0.112%.
